Results taken from PubChem BioAssay AID1851 (National Center for Advancing Translational Sciences (NCATS), 2009).
Where “and” joins values, the source holds several entries; their conditions need not be identical. Equal values may be shown once. Among all 16,000 compounds or so, about 5,700 (36%) were called active. Roughly 24% stayed inconclusive and do not appear here. Calls come from the whole dose curve; as a rule, active = well fitted curve in the direction sought with a large enough effect; inconclusive = small, poorly fitted or top-dose-only effect, or effect the other way; inactive = no such curve, though single readings can be large or run the other way. Some of the results follow. More than one record can exist for a structure, and the calls need not agree.

Target: Cytochrome P450 1A2 (Homo sapiens) (UniProt P05177)
Experiment: Cytochrome panel assay with activity outcomes
Conditions: recombinant CYP, pro-luciferin dealkylation, luminescence, p450-cyp1a2; series mostly up to 57.1 µM; activity, negative = inhibition: at the top concentration
% is set by controls: 0 for no effect and ±100 for the full control effect.

Sequence of Cytochrome P450 1A2 (Homo sapiens) (P05177 whole entry, looked up): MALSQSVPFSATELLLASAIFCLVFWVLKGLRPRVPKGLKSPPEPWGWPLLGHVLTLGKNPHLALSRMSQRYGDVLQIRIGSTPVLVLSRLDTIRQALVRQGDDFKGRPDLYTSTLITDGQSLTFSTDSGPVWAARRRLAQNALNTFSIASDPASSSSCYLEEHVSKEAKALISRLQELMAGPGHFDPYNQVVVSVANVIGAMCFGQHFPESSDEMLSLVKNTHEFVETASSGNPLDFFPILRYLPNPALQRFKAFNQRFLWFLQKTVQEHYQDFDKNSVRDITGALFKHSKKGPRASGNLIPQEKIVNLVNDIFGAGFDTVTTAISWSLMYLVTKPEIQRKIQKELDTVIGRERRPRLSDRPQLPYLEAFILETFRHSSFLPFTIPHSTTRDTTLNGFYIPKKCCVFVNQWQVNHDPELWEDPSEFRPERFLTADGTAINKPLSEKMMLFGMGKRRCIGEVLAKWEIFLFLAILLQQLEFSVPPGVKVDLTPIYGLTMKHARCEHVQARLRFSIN

AC50, inactive and 15.8 µM (active):
C[C@H](N=C(NC#N)Nc1ccncc1)C(C)(C)C

AC50, active:
COc1ccc(CNc2ncnc3ccc(-c4ccc(N(C)C)cc4)cc23)c(OC)c1 2510 nM
COc1ccc(-c2cc(C(F)(F)F)nc(NCc3cccnc3)n2)cc1 794 nM
CC(=O)NCCNc1nc(-c2ccc3c(c2)OCO3)nc2ccccc12 2510 nM
COCc1cc(=O)[nH]c2cc(NC(=O)C(F)(F)F)c(C)cc12 11200 nM
NC(=O)NC(=O)Nc1ccccc1Cl 4470 nM
Cc1ccc(/C=C2\SC(=S)N(CCCC(=O)Nc3ccccn3)C2=O)cc1 10000 nM
O=C1C(Cc2ccccc2)C(c2ccccc2)N1c1ccccc1 (stereo unspecified) 5010 nM
CCC(=O)Nc1ccccc1C(=O)OCC(=O)c1cccc2ccccc12 2510 nM
O=C(O)c1ccc2c3c1cccc3c(=O)n1c3ccccc3nc21 15800 nM
C/C(=N\NC(=O)Cc1ccc(Cl)cc1)c1ccccn1 4470 nM
CCNCc1cc(OCC)c(OCC(=O)NCCc2ccccc2)cc1Cl 1780 nM
CC(/C=C/c1ccccc1)=N/NC(=O)CNC(=O)c1ccc2c(c1)OCO2 2240 nM
CC(C)c1ccc(Cn2ccc3c4c(N)nc(NC5CC5)nc4ccc32)cc1 1580 nM
c1cncc(CNc2nc(-c3ccc4c(c3)OCO4)nc3ccccc23)c1 100 nM
Cc1c2c(nc3c(C(=O)NC4CCCC4)cnn13)CCCC2 2820 nM
Cc1c(Cl)cccc1Nc1ccccc1C(=O)O 3160 nM
C=CCN1CCN(c2nc3ccccc3nc2C#N)CC1 100 nM
COc1ccc2cc3cc(C(=O)NCc4ccccn4)oc3nc2c1 1000 nM
O=C(CSc1nccn1-c1ccccc1)c1ccc(Cl)cc1 891 nM
O=c1c2ccccc2sc2c(CO)ccc(NCCN3CCCCC3)c12 1580 nM
CC(=O)c1cc2ccccc2oc1=O 200 nM
CC(C)(O)C#Cc1ccc(C(=O)NCc2cccs2)s1 15800 nM
COc1ccc2cc3cc(C(=O)NCc4ccc5c(c4)OCO5)oc3nc2c1 316 nM
O=C(Nc1ccc(C(=O)Nc2ccc(C(=O)Nc3ccc(S(=O)(=O)O)c4cc(S(=O)(=O)O)cc(S(=O)(=O)O)c34)cc2)cc1)Nc1ccc(C(=O)Nc2ccc(C(=O)Nc3ccc(S(=O)(=O)O)c4cc(S(=O)(=O)O)cc(S(=O)(=O)O)c34)cc2)cc1 31600 nM
O=[N+]([O-])c1ccc(/C=N/n2c(COc3ccccc3)n[nH]c2=S)cc1 2820 nM
O=C(N/N=C/c1ccc(Cl)cc1Cl)c1cccc(F)c1 1780 nM
Cc1ccccc1C(=O)NC(C)c1ccc2c(c1)CCCC2 (stereo unspecified) 11200 nM
Cn1c(SCc2nc3ccccc3n2CCO)nc2ccccc21 10000 nM
COc1ccc(-c2nc3cnc(N4CCNCC4)nc3n(C3CC3)c2=O)cc1 6310 nM
NC(=S)Nc1cc2ccccc2c2ccccc12 70.8 nM
CSc1n[nH]c(-c2sccc2OCc2ccc(C)cc2)n1 1410 nM
CN(Cc1ccco1)c1ncncc1-c1ccc2c(c1)OCO2 200 nM
COc1ccc(-c2cc(C(F)(F)F)nc(SCc3cccc(C(=O)O)c3)n2)cc1 7080 nM
Cc1cnc(CNc2nc(-c3ccccc3C(F)(F)F)nc3ccccc23)cn1 12600 nM
Cn1c(=O)c(-c2ccccc2)nc2cnc(Oc3ccccc3)nc21 2000 nM
C[C@H](NC(=O)c1ccc(Cl)c(Cl)c1)c1ccc(-c2ccccc2)cc1 631 nM
COC(=O)c1nn(-c2cccc(C(F)(F)F)c2)c(=O)cc1Sc1ccccn1 2240 nM
CCCn1nc(NC(=O)CC(C)C)c2cc3ccccc3nc21 1580 nM
COc1ccc2c(c1)C(=NN)c1cc(OC)ccc1-2 112 nM
COc1ccccc1NC(=O)C(C/C=C(\C)Cl)C(C)=O (stereo unspecified) 12600 nM
Cc1ccccc1/C=C1\OC(=O)c2ccccc21 1260 nM
Cc1ccc2nc(N/N=C\c3cccc(C)n3)cc(C)c2c1 631 nM
Cc1nc2cnc(N3CCOCC3)nc2n(C)c1=O 6310 nM
O=C(Nc1cccc(-c2cn3cccnc3n2)c1)c1ccco1 31.6 nM
c1cncc(CNc2ncncc2-c2cccnc2)c1 5010 nM
CN1CCc2c(c3ccccc3n2Cc2ccccc2)C1 5010 nM
CN1CCN(c2nc(-c3cccnc3)nc3ccccc23)CC1 3160 nM

AC50, inactive:
Cc1c(NC(=S)/C=C2\N(C)c3ccccc3C2(C)C)c(=O)n(-c2ccccc2)n1C

activity, negative = inhibition, inactive:
CCN(CC)C(=O)C1CC(=O)N(c2ccc(OC)cc2)C1c1ccc(OC)cc1 (stereo unspecified) -0.516%
O=C(O)c1cccc(C(=O)O)c1S(=O)Cc1ccccc1 (stereo unspecified) -2.43% [at 11.4 µM]
CC(C)CCNC(=O)Cc1ccccc1[N+](=O)[O-] -17.5%
COC(=O)C(NNc1ccccc1)(NC(=O)c1ccccc1F)C(F)(F)F (stereo unspecified) -22.2%
CCC(C)NS(=O)(=O)c1ccc(NC(=O)CCC2CCCCC2)cc1 (stereo unspecified) -1.87%
Cc1nnc(-c2cnn(-c3ccccc3)c2N)n1Cc1ccc(F)cc1 -27.2%
COc1ccccc1CN1CCCC2(CCN(C(=O)c3cccn3C)CC2)C1 -18.4%
CCN(CC)CCCN(Cc1cc2ccc(C)c(C)c2[nH]c1=O)C(=O)NC1CCCCC1 -13.6%
CCCC(=O)Nc1ccc2nc(SCC(=O)Nc3ccc(N4CCOCC4)c(Cl)c3)sc2c1 -10.2%
CN1[C@@H]2CC[C@H]1CC(OC(=O)c1c[nH]c3ccccc13)C2 (stereo partly specified) 0.351%
Cc1ccc(S(=O)(=O)CCCS(=O)(=O)c2ccc(C)cc2)cc1 -24.4%
CN1CCN(c2ncc3nc(CCc4ccccc4)c(=O)n(Cc4ccc(F)cc4)c3n2)CC1 -18.2%
O=[N+]([O-])c1cc(/C=N/N2CCN(C3c4ccccc4-c4ccccc43)CC2)ccc1Cl -17%
C[C@@H]1C[C@H](C)CN(S(=O)(=O)c2cc(Cl)c(Oc3ccc([N+](=O)[O-])cc3Cl)c(Cl)c2)C1 -15.8% [at 11.4 µM]
COCCCN=CC1=C(O)CC(C)(C)CC1=O -13.1%
COCC(=O)N1CCC2(CC1)CN(C(=O)Nc1cccc(F)c1)C2 2.7%
Cc1sc(NC(=O)c2ccco2)c(C(c2ccncc2)N2CCOCC2)c1C (stereo unspecified) -16.7%
O=P(O)(CCc1ccccc1)C(O)c1ccccc1 (stereo unspecified) 7.23%
CN1CCN(CCC=C2c3ccccc3Sc3ccc(S(=O)(=O)N(C)C)cc32)CC1 -7.27%
CCC(CC)C(=O)NCCN1CCN(C(=O)C(CC)CC)CC1 4.35%
O=C(NC[C@@H](O)CO)c1c(I)c(C(=O)NC[C@@H](O)CO)c(I)c(N(CCO)C(=O)CO)c1I 1.79% [at 25.6 µM]
CC12CS(=O)(=O)CC1SC(=S)N2c1ccccn1 (stereo unspecified) -6.29%
O=C(Cn1c(SCC(=O)N2CCc3ccccc3C2)nc2ccccc21)NC1CCCC1 -25.7%
COc1ccc(COC(=O)N/N=C2/C[C@@H](O)[C@@H](O)[C@@H]3[C@H]4C(=O)N(c5ccc(F)cc5F)C(=O)[C@@H]4CC[C@@H]23)cc1 -3.56% [at 11.4 µM]
Cc1nn(-c2ccc(Cl)cc2)c2sc(C(=O)c3c(N)n(C)c(=O)n(C)c3=O)cc12 -17.7%
CCCNC(=O)NS(=O)(=O)c1ccc(Cl)cc1 -1.12% [at 25.6 µM]
Cc1ccc(C)c(S(=O)(=O)NCc2ccc(C(=O)N3CCC(Cc4ccccc4)CC3)cc2)c1 -9.01%
COC(=O)c1ccc(NC(=O)C2CCCCC2C(=O)O)cc1 (stereo unspecified) 11.3%
CCOC(=O)c1cc(CC)sc1NC(=O)c1cc(OCC)c(OCC)c(OCC)c1 -3.4%
CC(C)C(C(=O)NCC1CCCO1)N(Cc1ccco1)C(=O)CNS(=O)(=O)c1ccc(F)cc1 (stereo unspecified) -23.5%
COc1cc(C2C(C#N)=C(N)N(c3sc4c(c3C#N)CCCC4)C3=C2C(=O)CC(C)(C)C3)cc(OC)c1OC (stereo unspecified) -11%
Cc1ccccc1C(=O)Nc1ccc(C(=O)NNC(=O)CCCOc2ccc(Cl)cc2Cl)cc1 -24.9%
O=C(NCCCN1CCc2ccccc2C1)C1CCN(S(=O)(=O)N2CCCC2)CC1 3.7%
CCOC(=O)COc1c(OC)cc(Cl)cc1C1Nc2ccccc2C(=O)N1c1cccc(C)c1 (stereo unspecified) -11.9%
O=S(=O)(O)[C@@H](CO)c1ccccc1 (tested in a mixture with another compound) -1.9% [at 2.29 µM]
Cc1nn(Cc2ccc(Cl)cc2)c(C)c1NC(=O)CSc1nc2c(c(C(F)(F)F)n1)CCc1ccccc1-2 -27.6%
Nc1ccn([C@H]2O[C@@H](COP(=O)(O)O)[C@@H](O)[C@H]2O)c(=O)n1 -23.3% [at 11.4 µM]
CC(Cc1ccccc1)N/C=C1\CC(=O)NC1=O (stereo unspecified) -19.7%
COc1ccc(Cc2c(N)nc(N)nc2N)cc1 -7.11%
CC(C)CNC(=O)O -14.2% [at 11.4 µM]
CCCn1nc2cc(C(=O)NCc3ccc4c(c3)OCO4)ccc2c1OCC -29.7%
COC(=O)[C@@]1(Cc2ccc(F)cc2)[C@H]2c3cc(C(=O)N(C)C)n(Cc4ccc(C)c(F)c4F)c3C[C@H]2CN1C(=O)c1ccccc1 -11.2%
CCN1C(=O)[C@H]2[C@H]3[C@H](O)[C@H](O)C/C(=N/O[C@@H](C)c4cn([C@H](CO)Cc5ccccc5)nn4)[C@@H]3CC[C@@H]2C1=O -6.67% [at 11.4 µM] and -6.23% [at 11.4 µM]
COc1ccc(Oc2ncc3nc(-c4cccc(C#N)c4)c(=O)n(Cc4cccc(OC)c4)c3n2)cc1 -8.54%
C[C@]12CC[C@H]3c4ccc(O)cc4CC[C@@H]3[C@H]1C/C(=N/O)[C@H]2O -12.7% [at 11.4 µM]
O=C(O)CSc1cc(-c2ccccc2)nc2ccccc12 -4.67% [at 2.29 µM]
O=C(c1csnn1)N1CCC2(CC1)CN(c1ccccn1)C2 -12%
